Laboratory results: PubChem BioAssay AID588397 (National Center for Advancing Translational Sciences (NCATS), 2011)
Hit rate of the full screen: of about 1,300 compounds, about 1,000 (77%) were called active. About 7% were inconclusive and are not listed. Calls follow the shape of the dose curve; as a rule, active = well fitted inhibition curve with a large enough effect; inconclusive = small, poorly fitted or top-dose-only effect; inactive = no such curve, though single readings can be large or run the other way. The set was probably picked from earlier hits. Some of the results follow.

Experiment: qHTS of small molecules that selectively kill Giardia lamblia: Hit Validation.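 Also: viability measured as ATP content by luminescence so killing lowers signal; trophozoites exposed to compounds for 48 h anaerobically at 37 °C; nearly all actives have a fitted effect of over 65% in size.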
Conditions: Giardia lamblia trophozoite viability, dose-response; series mostly up to 38.3 µM; activity change, negative = killing: at the top concentration
Description: Giardia lamblia is a human pathogen afflicting impoverished nations, and the most common cause of outbreaks of diarrhea in the United States. Giardia has been classified by the CDC as a category B bioterrorism organism. The favored anti giardiasis drugs in the US are metronidazole or tinidazole, compounds that have undesirable side effects. Moreover, increasing resistance to drug regimes and recurrence are a concern. It is thus clear that alternative drug treatments are needed.
In a collaboration between the University of Maryland, College Park and the NIH Chemical Genomics Center, a bioluminescence Giardia viability assay based on the trophozoites' ATP content was developed. This assay is suitable for high throughput screening, and miniaturized the assay for compound screening in 1536-well plates. The goal of the project is to screen the Molecular Libraries Small Molecule Repository (MLSMR) for compounds that selectively kill Giardia trophozoites.
NIH Chemical Genomics Center [NCGC]
NIH Molecular Libraries Probe Centers Network [MLPCN]
Assay Submitter (PI): Osnat Herzberg, University of Maryland, College Park, MD.
1. Dispense 2 ul/well media
2. Dispense 23 nl/well compounds
3. Dispense 4 ul/well Giardia trophozoites at a concentration of 100 cells/well
4. Incubate 48 hrs at 37 deg C anaerobically
5. Dispense 4 ul/well ATPLite 1-Step Luminescence assay kit
6. Incubate 15-30 min at room temperature
7. Read luminescence signal on ViewLux plate reader
% is scaled to controls: 0 for no effect and ±100 for the full control effect; potency is read from the fitted curve at half-maximal effect.

Structure (SMILES) | Potency | activity change, negative = killing
O=C(Nc1ccc2[nH]ccc2c1)c1ccccc1 | 2.05 µM (active) | –
CC1=C(C(=O)Nc2ccc(CC(=O)NCc3ccc(OC(C)C)cc3)cc2)SCCO1 | 4.1 µM (active) | –
O=[N+]([O-])c1ccc(CN2CCN(c3ccccc3Cl)CC2)o1 | 0.65 µM (active) | –
Nc1ccc[n+](CC(=O)c2ccc(F)cc2)c1 | 2.31 µM (active) | –
Cc1cc(N)ccc1N=Nc1c(C)n(C)n(-c2ccccc2)c1=O | 0.729 µM (active) | –
O=C1NC(=O)/C(=C\c2ccc(Oc3ccc([N+](=O)[O-])cn3)cc2)S1 | 9.18 µM (active) | –
Cc1ccccc1NC(NC(=O)OCCn1c([N+](=O)[O-])cnc1C)C(Cl)(Cl)Cl (centres undefined) | 0.729 µM (active) | –
Cc1c(C(=O)c2ccc(Cl)cc2[N+](=O)[O-])c2ccccn2c1CCC#N | 0.41 µM (active) | –
Cc1ccccc1C(=O)N1CCN(c2ccc(NC(=O)c3ccc([N+](=O)[O-])o3)cc2)CC1 | 0.818 µM (active) | –
CCc1ccc2nc3sc(C(=O)O)cc3cc2c1 | 10.3 µM (active) | –
Cc1ccc(-n2nc3c(N4CCC(C(=O)NCc5cccc(F)c5)CC4)nnc(C)c3c2C)cc1 | – | -12.7% (inactive)
O=C(CCCn1cnc([N+](=O)[O-])n1)Nc1cccc(Cl)c1Cl | 3.65 µM (active) | –
COC(=O)c1sc(NC(=O)c2ccc([N+](=O)[O-])o2)c(C#N)c1C | 0.29 µM (active) | –
Cc1ccc(C)c(-c2nnc(NC(=O)c3ccc([N+](=O)[O-])o3)o2)c1 | 0.516 µM (active) | –
O=C(Nc1nc2c(F)cc(F)cc2s1)c1ccc([N+](=O)[O-])o1 | 1.16 µM (active) | –
Cc1cc(N2CCN(C)CC2)nc2ccc(NC(=S)N3CCN(c4ccc(Cl)cc4)CC3)cc12 | 1.16 µM (active) | –
Nc1c(Cl)cc(C2=NCCn3c2c2ccc(C(F)(F)F)cc2[n+]3[O-])cc1Cl | 0.163 µM (active) | –
Cc1ccn(-c2ccc(NC(=O)c3cccs3)cc2)n1 | 16.3 µM (active) | –
N/C(=N/OC(=O)c1ccccc1Cl)c1ncc([N+](=O)[O-])s1 | 1.63 µM (active) | –
N#Cc1c(Nc2ccccc2)[n+]([O-])c2ccc(Cl)cc2[n+]1[O-] | 1.63 µM (active) | –

Structure (SMILES) | Potency | activity change, negative = killing
CN(C)c1ccc(N=Nc2ccccc2C(=O)O)cc1 | 0.29 µM (active) | –
Cc1cc([N+](=O)[O-])nn1Cc1noc(C(=O)NCc2ccc3c(c2)OCO3)n1 | – | -30.3% (inactive)
N/C(=N/OC(=O)c1ccc(Cl)cc1)c1ncc([N+](=O)[O-])s1 | 1.3 µM (active) | –
O=C(Nc1nc2c(Cl)cccc2s1)c1ccc([N+](=O)[O-])o1 | 1.45 µM (active) | –
O=C(COc1cccnc1[N+](=O)[O-])NCc1cccs1 | 8.18 µM (active) | –
CCCC/C=C/C(NC(=O)c1ccc(C(=O)OC)cc1)c1ccccc1 (centres undefined) | – | 2.61% (inactive)
COc1ccc(-n2nc([N+](=O)[O-])c(=NCCCN3CCCC3=O)n2O)cc1 | 2.05 µM (active) | –
COc1ccc2nc(N3CCN(C(=O)c4ccc([N+](=O)[O-])o4)CC3)sc2c1 | 1.83 µM (active) | –
COc1ccccc1C(=O)C1CCCN(C(=O)c2ccco2)C1 (centres undefined) | – | 29.9% (inactive)
O=C(CCS(=O)(=O)c1ccccc1)Nc1ncc([N+](=O)[O-])s1 | 1.16 µM (active) | –
O=C(COc1cccnc1[N+](=O)[O-])NCc1ccc(F)cc1 | 5.16 µM (active) | –
O=C(N/N=C/c1ccc([N+](=O)[O-])o1)c1cn(-c2ccccc2)nc1-c1ccccc1 | 0.818 µM (active) | –
Cc1nc2c(nc1C)C(=O)c1ccccc1C2=O | 3.26 µM (active) | –
O=[N+]([O-])c1nn(-c2ccc3c(c2)OCCO3)n(O)c1=NCCC1=CCCCC1 | 1.63 µM (active) | –
CC(=O)c1c(C)n([O-])c2cc(C)ccc2[n+]1=O | 0.818 µM (active) | –
CCc1cccc(N=c2c([N+](=O)[O-])nn(-c3ccc4c(c3)OCCO4)n2O)c1 | 0.818 µM (active) | –
NNC(=O)c1cccc(Cn2cc(Br)c([N+](=O)[O-])n2)c1 | 1.16 µM (active) | –
C=Cc1ccc(CN2CCCN(Cc3ccc(F)cc3)S2(=O)=O)cc1 | – | -17.9% (inactive)
Cc1ccc(N=Nc2c(O)ccc3n[nH]nc23)cc1 | 3.65 µM (active) | –
CCN(C(=O)C1CCN(S(=O)(=O)c2ccc3c(c2)oc(=O)n3C)CC1)c1cccc(C)c1 | – | -7.64% (inactive)

Structure (SMILES) | Potency | activity change, negative = killing
COc1ccc(CNC(=O)COc2cccnc2[N+](=O)[O-])cc1 | 6.5 µM (active) | –
O=C(CCc1ccccc1)Nc1ncc([N+](=O)[O-])s1 | 0.23 µM (active) | –
O=C(/C=C/c1ccc([N+](=O)[O-])s1)N1CCCCC1 | 1.45 µM (active) | –
CC(=O)Oc1ccc2c(=O)c(Oc3ccccc3[N+](=O)[O-])coc2c1 | 3.26 µM (active) | –
Cc1ccc(C(C(=O)NCc2ccco2)N(C(=O)CNC(=O)c2cccs2)c2c(C)cccc2C)cc1 (centres undefined) | 0.818 µM (active) | –
O=C1C2C3C=CC(C3)C2C(=O)N1Nc1ccc([N+](=O)[O-])cc1[N+](=O)[O-] (centres undefined) | 4.1 µM (active) | –
COc1ccc(NS(=O)(=O)c2ccc(S(=O)(=O)N(C)C)cc2)cc1S(N)(=O)=O | – | 2.7% (inactive)
CC(C)(C)n1nc(-c2ccc(Cl)cc2)c2c(N)ncnc21 | 14.5 µM (active) | –
COC(=O)c1ccccc1NC(=O)N1c2ccccc2Sc2ccccc21 | 0.918 µM (active) | –
CCn1cc(C(=O)NCCC(C)C)c(=O)c2cc(F)c(N3CCN(C(=O)c4ccco4)CC3)cc21 | – | -21.5% (inactive)
Cn1c(=O)c(=O)n(C)c2cc([N+](=O)[O-])c(N3CCOCC3)cc21 | 4.1 µM (active) | –
COc1cc2nc(N3CCCCC3)nc(NC3CCN(Cc4ccccc4)CC3)c2cc1OC | 2.05 µM (active) | –
c1ccc(-c2nc(-c3cnc4ccccc4n3)cs2)cc1 | 5.79 µM (active) | –
O=C(c1cccc(F)c1)N1CCN(c2ccc([N+](=O)[O-])c3cccnc23)CC1 | 3.26 µM (active) | –
O=[N+]([O-])c1cc(C(F)(F)F)ccc1Oc1cccnc1[N+](=O)[O-] | 4.1 µM (active) | –
O=C(Nc1ccccc1)Nc1ccc(C(=O)N2CCCC2)cc1 | 5.79 µM (active) | –
COc1ccc(-n2nc([N+](=O)[O-])c(=NCCC3=CCCCC3)n2O)cc1 | 4.1 µM (active) | –
O=C(N/N=C/c1ccc([N+](=O)[O-])o1)c1cc(-c2ccc(-c3ccccc3)cc2)nc2ccccc12 | 1.03 µM (active) | –
Cc1cccnc1NC(=O)c1ccc([N+](=O)[O-])o1 | 0.918 µM (active) | –
